Active and inactive are the calls of the source.
Columns and labels:
[1] = binders of probe aFSTL3 on microarray, primary screen, stem cell growth factor project, biochemical, small-molecule microarray, fluorescence 635/667 (AID 1064); details: higher = more signal;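 also: measures binding of the biotinylated anti-FSTL3 antibody to printed compounds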
[2] = binders from COS7 lysate, DM2A8 probe, primary screen, torsin A project, cell lysate, small-molecule microarray, fluorescence 635/667 (AID 1065); details: higher = more signal, COS7 lysate expressing mutant human TOR1A
[3] = binders of probe aFGF2 on microarray, primary screen, stem cell growth factor project, biochemical, small-molecule microarray, fluorescence 635/667 (AID 1067); details: higher = more signal;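 also: measures binding of biotinylated aFGF2 protein to printed compounds on slides; z-score merges feature fluorescence and signal-to-noise across triplicate slides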
[4] = binders of probe aFGF10 on microarray, primary screen, stem cell growth factor project, biochemical, small-molecule microarray, fluorescence 635/667 (AID 1071); details: higher = more signal;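 also: score merges 667 nm spot intensity and signal to noise from triplicate slides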
[5] = molecular target: Neurogenic locus notch homolog protein 2 (Homo sapiens) (UniProt Q04721); test: Notch2 binders on small-molecule microarrays, primary screen, biochemical, small-molecule microarray, 635 nm fluorescence, stem cell growth factors (AID 1073); details: Notch2 binding, higher = more signal
Sequence of Neurogenic locus notch homolog protein 2 (Homo sapiens) (Q04721 whole entry, looked up, canonical isoform): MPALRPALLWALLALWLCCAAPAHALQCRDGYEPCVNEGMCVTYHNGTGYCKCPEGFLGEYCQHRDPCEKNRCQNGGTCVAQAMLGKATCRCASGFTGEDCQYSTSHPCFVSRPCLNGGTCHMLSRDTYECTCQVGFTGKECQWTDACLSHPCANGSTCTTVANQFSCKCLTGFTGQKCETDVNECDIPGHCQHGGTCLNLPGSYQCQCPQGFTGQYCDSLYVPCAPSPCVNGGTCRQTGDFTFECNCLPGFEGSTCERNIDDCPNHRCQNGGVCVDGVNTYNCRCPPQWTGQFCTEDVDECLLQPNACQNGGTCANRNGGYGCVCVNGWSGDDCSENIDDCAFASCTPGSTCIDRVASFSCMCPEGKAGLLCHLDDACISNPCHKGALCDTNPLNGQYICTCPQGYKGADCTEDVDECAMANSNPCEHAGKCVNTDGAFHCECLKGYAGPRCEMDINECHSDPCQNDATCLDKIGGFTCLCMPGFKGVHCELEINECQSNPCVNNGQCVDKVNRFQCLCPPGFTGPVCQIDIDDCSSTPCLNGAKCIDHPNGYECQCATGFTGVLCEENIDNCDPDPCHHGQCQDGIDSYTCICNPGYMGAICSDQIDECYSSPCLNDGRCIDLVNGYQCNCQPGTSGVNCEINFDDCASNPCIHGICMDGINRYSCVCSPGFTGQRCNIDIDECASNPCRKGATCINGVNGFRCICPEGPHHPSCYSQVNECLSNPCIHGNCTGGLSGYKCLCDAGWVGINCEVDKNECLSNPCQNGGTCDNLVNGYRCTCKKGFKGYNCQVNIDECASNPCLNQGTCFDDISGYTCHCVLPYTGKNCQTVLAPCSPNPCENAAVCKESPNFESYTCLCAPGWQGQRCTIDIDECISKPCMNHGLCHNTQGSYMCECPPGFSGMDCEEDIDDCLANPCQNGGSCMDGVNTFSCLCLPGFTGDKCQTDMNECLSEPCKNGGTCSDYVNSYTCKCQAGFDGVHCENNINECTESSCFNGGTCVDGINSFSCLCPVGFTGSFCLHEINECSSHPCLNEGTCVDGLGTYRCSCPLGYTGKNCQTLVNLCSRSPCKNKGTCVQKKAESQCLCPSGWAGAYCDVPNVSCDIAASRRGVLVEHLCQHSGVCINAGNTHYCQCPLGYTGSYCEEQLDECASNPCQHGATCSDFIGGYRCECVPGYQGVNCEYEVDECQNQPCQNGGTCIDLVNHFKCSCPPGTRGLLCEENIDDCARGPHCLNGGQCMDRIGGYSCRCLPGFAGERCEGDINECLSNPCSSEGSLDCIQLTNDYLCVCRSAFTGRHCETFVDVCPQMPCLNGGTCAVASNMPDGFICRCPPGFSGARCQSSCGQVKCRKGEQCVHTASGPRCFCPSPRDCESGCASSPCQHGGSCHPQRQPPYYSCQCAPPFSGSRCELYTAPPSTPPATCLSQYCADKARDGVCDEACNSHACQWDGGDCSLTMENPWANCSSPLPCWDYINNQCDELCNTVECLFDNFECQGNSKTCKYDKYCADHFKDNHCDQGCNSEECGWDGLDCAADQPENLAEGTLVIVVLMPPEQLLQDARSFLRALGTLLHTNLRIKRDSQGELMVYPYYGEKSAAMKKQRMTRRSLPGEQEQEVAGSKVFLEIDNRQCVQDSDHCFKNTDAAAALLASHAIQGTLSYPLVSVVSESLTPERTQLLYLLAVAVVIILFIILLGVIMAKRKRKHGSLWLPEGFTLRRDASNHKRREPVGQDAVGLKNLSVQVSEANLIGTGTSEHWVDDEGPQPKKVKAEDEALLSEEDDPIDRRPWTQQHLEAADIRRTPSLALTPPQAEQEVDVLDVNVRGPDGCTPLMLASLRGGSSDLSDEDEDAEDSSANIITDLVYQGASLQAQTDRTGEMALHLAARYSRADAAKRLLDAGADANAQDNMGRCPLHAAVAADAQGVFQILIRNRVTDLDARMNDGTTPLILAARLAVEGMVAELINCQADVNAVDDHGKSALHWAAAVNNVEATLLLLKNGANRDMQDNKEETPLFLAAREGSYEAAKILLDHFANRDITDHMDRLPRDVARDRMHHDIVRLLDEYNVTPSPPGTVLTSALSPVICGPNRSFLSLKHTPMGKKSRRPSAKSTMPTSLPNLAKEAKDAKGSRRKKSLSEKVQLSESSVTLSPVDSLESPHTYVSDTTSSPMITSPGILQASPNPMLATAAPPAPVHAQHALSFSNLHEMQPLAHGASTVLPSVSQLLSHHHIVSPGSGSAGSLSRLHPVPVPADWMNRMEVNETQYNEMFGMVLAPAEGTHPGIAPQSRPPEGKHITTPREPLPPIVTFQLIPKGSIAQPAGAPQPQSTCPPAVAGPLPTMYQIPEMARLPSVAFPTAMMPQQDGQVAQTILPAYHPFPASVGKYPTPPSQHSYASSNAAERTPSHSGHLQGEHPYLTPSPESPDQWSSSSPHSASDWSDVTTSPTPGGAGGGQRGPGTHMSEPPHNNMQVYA

[6] = molecular target: Pro-neuregulin-1, membrane-bound isoform (Homo sapiens) (UniProt Q02297); test: NRG1 binders on small-molecule microarrays, primary screen, psychiatric disease protein project, biochemical, small-molecule microarray, fluorescence 635/667 (AID 1075); details: NRG1 binding, 635 nm fluorescence, higher = more signal;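 also: score combines 667 nm spot fluorescence with signal to noise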
Sequence of Pro-neuregulin-1, membrane-bound isoform (Homo sapiens) (Q02297 whole entry, looked up, the tested form may be a part, canonical isoform): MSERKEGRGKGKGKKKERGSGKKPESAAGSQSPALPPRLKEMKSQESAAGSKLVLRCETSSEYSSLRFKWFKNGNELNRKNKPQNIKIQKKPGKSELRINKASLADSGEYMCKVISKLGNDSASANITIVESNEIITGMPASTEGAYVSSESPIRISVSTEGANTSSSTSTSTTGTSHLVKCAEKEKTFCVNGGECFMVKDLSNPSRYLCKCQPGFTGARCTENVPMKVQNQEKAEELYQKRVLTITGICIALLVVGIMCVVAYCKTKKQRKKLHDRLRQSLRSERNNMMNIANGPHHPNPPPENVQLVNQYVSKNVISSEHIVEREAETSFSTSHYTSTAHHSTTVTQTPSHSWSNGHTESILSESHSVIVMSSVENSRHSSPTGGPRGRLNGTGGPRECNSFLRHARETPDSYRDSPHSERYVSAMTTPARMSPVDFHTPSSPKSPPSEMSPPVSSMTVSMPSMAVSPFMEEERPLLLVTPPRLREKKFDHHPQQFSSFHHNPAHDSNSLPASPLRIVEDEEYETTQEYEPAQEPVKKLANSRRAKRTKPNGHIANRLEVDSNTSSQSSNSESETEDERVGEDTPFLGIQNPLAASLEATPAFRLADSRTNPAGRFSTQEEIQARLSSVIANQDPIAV

[7] = tested on: Neuregulin-1 EGF-like domain; test: binders of neuregulin-1 EGF-like domain, primary screen, biochemical, small-molecule microarray, 635 nm fluorescence (AID 1081); details: small-molecule microarray binding, higher = more signal;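 also: binding of the protein to compounds printed on small-molecule microarray slides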
[8] = FRG1 promoter luciferase signal modulators, primary screen, FRG1 inhibition for FSHD, cell-based, C2C12 myotubes, firefly/Renilla luciferase, luminescence (AID 1084); details: higher = more signal, called active from +8 up or from −8 down
[9] = binders of probe aFST on microarray, primary screen, stem cell growth factor project, biochemical, small-molecule microarray, fluorescence 635/667 (AID 1086); details: higher = more signal;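 also: score merges 667 nm fluorescence with signal-to-noise of each printed compound spot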
[10] = binders of probe aHhip on microarray, primary screen, stem cell growth factor project, biochemical, small-molecule microarray, fluorescence 635/667 (AID 1087); details: higher = more signal;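 also: score merges spot fluorescence at 667nm with spot signal to noise ratio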

SMILES | composite z-score [1] | composite z-score [2] | composite z-score [3] | composite z-score [4] | composite z-score [5] | composite z-score [6] | composite z-score [7] | z-score [8] | composite z-score [9] | composite z-score [10]
COc1ccc([Si](C)(C)[C@H]2[C@H](CCO)O[C@@]3(C(=O)N(Cc4ccccc4)c4ccc(NC(=O)[C@H](C)O)cc43)[C@@H]2C)cc1 | -0.0382 | 0.394 | -0.0653 | 1.12 | 0.855 | 0.638 | 1.18 | -3.18 (inactive) | 0.239 | 0.126
COc1ccc(C(O)C2C=CC3C(=O)N(c4ccccc4)C(=O)C3N2Nc2ccccc2F)c2ccccc12 (stereo not given) | 1.24 | 1.08 | 0.433 | 1.14 | 1.72 | 1.79 | 1.23 | 1.25 (inactive) | 1.89 | -0.233
COc1ccc([Si](C)(C)[C@H]2[C@H](CC(=O)N3CCC[C@H]3CO)O[C@@]3(C(=O)N(Cc4cccc(N5CCCCC5=O)c4)c4ccccc43)[C@@H]2C)cc1 | -0.381 | 0.519 | -0.126 | 0.682 | 0.757 | 0.836 | 1.14 | -3.74 (inactive) | 0.0346 | -0.0296
CCCN1C(=O)[C@@]2(c3ccc([N+](=O)[O-])cc3)CC(=O)N(C3CCCCC3)[C@@H]2c2ccc(CO)cc21 | -0.439 | -0.768 | -0.0131 | -0.201 | -0.553 | -0.154 | 1.23 | 0.693 (inactive) | -0.479 | 0.137
C=CCC(OC(C)=O)[C@@H]1[C@@H](N(Cc2ccc(-c3ccccc3)cc2)C(=O)Cc2ccc(OC)cc2)c2cc(OCCCO)ccc2N1C(=O)c1ccc2ccccc2c1 (stereo not given in full) | -0.286 | 1.09 | -0.0486 | 0.269 | -0.238 | -0.157 | -0.659 | -0.808 (inactive) | 0.544 | -0.283
CCCCC(=C=CC[C@H](O)c1ccccc1OCCO)CCO | -0.121 | -0.46 | -0.0579 | 0.656 | -0.543 | 1.4 | 0.787 | 0.125 (inactive) | -0.299 | 0.0749
COc1ccc([Si](C)(C)[C@H]2[C@H](CC(=O)N3CCC[C@H]3CO)O[C@@]3(C(=O)N(C)c4c(Br)cc(C)cc43)[C@@H]2C)cc1 | 0.536 | 1.88 | 0.336 | 1.04 | 0.284 | 2.51 | 1.41 | -1.39 (inactive) | 1.12 | 0.104
O=C1OCC=C[C@H]2OC34C=CCN(Cn5nnc6ccccc65)C(=O)[C@H]3N(CCO)C(=O)[C@@H]4[C@@H]12 (stereo not given in full) | 0.645 | 1.9 | -0.129 | -0.749 | -1.45 | 0.864 | 0.579 | 0.13 (inactive) | -0.406 | -0.139
O=C1c2ccccc2[C@](Cc2ccccc2I)(C(=O)NCCN2CCOCC2)[C@H](c2ccc(CO)cc2)N1Cc1ccccc1C(F)(F)F | -0.103 | 0.321 | -0.1 | 0.0371 | 0.614 | 1.2 | 1.25 | -1.66 (inactive) | 0.558 | 0.0156
C=CCNC(=O)[C@H]1[C@@H]2C(=O)O[C@@H](c3ccccc3)[C@@H](c3ccccc3)N2[C@@H](c2ccc(O)cc2)[C@]12C(=O)Nc1ccc(C#CCC(C(=O)OC)C(=O)OC)cc12 | -0.102 | -0.0975 | -0.0878 | 0.0813 | 0.136 | 0.0652 | 1.19 | -0.32 (inactive) | 0.0765 | -0.261
CCCCC(=C=CC[C@@H](O)c1ccc(OCCO)cc1)CCO | -0.171 | 0.532 | -0.087 | 0.558 | -0.051 | 1.65 | 0.922 | -0.58 (inactive) | 0.0121 | 0.176
CCCCCCc1nc(Cc2cc(OC)c(OC)c(OC)c2)c(C)c2c1[Si](C(C)C)(C(C)C)OC2 | -0.491 | 0.0293 | -0.0328 | -0.0482 | -0.0366 | -0.186 | 0.105 | -0.474 (inactive) | -0.0696 | -0.274
COc1cccc(C)c1NC(=O)O[C@H]1[C@H](OC(=O)Nc2ccccc2-c2ccccc2)[C@@H](OC(=O)Nc2ccccc2-c2ccccc2)[C@@H](OC)O[C@@H]1CO | -0.182 | 0.968 | 0.141 | 1.17 | 1.61 | 1.74 | 1.38 | 0.945 (inactive) | 1.64 | 0.053
CCOC(=O)C=C1C[C@@H](c2cccc([N+](=O)[O-])c2)O[C@@H](c2cccc([N+](=O)[O-])c2)O1 | 0.654 | 0.178 | 0.429 | 0.432 | 1.59 | 0.962 | 0.896 | -2.17 (inactive) | 1.72 | -0.226
COC(=O)[C@@]1(Cc2ccc(F)cc2)[C@H]2c3cc(C(=O)N(C)C)n(CCF)c3C[C@H]2CN1C(=O)c1ccccc1 | 0.267 | 0.0612 | 0.131 | 0.623 | 1.22 | 1.83 | 1.06 | -1.3 (inactive) | 0.329 | 0.0274
COC(=O)C[C@H]1O[C@]2(C(=O)N(C)c3ccccc32)[C@@H](C)[C@@H]1[Si](C)(C)c1ccccc1 | -0.486 | 0.0686 | -0.0767 | 0.351 | 0.731 | 0.033 | 0.854 | -2.11 (inactive) | 0.333 | 0.357
C=C(COC)/C(=C/C[C@@H](OC(C)=O)c1cccc(OCCO)c1)c1cnc2ccccc2c1 | 0.305 | -0.116 | -0.076 | 0.826 | 1.63 | 0.679 | 1.18 | 3.42 (inactive) | 0.134 | -0.214
C=C(C(=O)CC[C@@H](OC(=O)c1cccnc1)c1cccc(OCCO)c1)C(C)C | -0.512 | -0.0785 | -0.167 | 0.684 | -0.0786 | -0.145 | -0.284 | 1.2 (inactive) | 0.267 | -0.236
CCOC(=O)C1=CCC(c2cccn2C(=O)OC(C)(C)C)N(S(=O)(=O)c2ccc(C)cc2)C1 (stereo not given) | 1.3 | 0.42 | 0.0267 | 0.243 | 0.884 | 1.7 | 1.18 | -2.99 (inactive) | 0.67 | 1.07
COc1ccc([Si](C)(C)[C@H]2[C@H](CC(=O)N(CCO)Cc3ccccc3)O[C@@]3(C(=O)N(Cc4ccc(N5C(=O)c6cccc7cccc5c67)cc4)c4ccccc43)[C@@H]2C)cc1 | -0.0915 | 0.285 | -0.0249 | 0.479 | 0.141 | 1.14 | 1.14 | -3.26 (inactive) | 0.193 | 0.12
COc1ccc(CCNC(=O)[C@@H]2c3ccccc3C(=O)N(C(C)C)[C@H]2c2ccc(CO)cc2)cc1 | 1.42 | -0.489 | -0.142 | -0.92 | -1.48 | 0.0203 | 0.209 | -1.15 (inactive) | -0.36 | -0.379
CC(=O)NCCCC[C@@H]1NC(=O)[C@H]2C[C@@H](C(=O)O)[C@@H](c3cccc(OCCO)c3)N2C1=O | -0.318 | 1.1 | 0.0761 | 0.841 | 1.15 | 1.14 | 1.18 | 0.618 (inactive) | 0.491 | -0.0862
O=C1O[C@H](c2ccccc2)[C@H](c2ccccc2)N2[C@H]1[C@@H](C(=O)Nc1nc3ccccc3s1)[C@]1(C(=O)Nc3ccccc31)[C@H]2c1ccccc1OCCO | -0.249 | -0.0611 | 0.0084 | 0.12 | 1.15 | 1.42 | 1.02 | 1.62 (inactive) | -0.0275 | -0.0994
O=C1NC(=O)C2C1C=CC(C(O)C(c1ccccc1)c1ccccc1)N2Nc1ccccn1 (stereo not given) | 0.473 | 0.521 | 0.162 | 0.951 | 1.05 | 0.604 | 1.25 | 0.723 (inactive) | 0.59 | -0.0959
CN(C)CCCC[C@@H]1NC(=O)[C@H]2C[C@@H](C(=O)NCCCCCCNC(=O)CS)[C@@H](c3cccc(OCCO)c3)N2C1=O | 0.272 | 0.447 | -0.135 | -0.217 | -0.486 | 0.891 | 0.334 | 0.47 (inactive) | -0.346 | 0.411
CC(CO)N1C(=O)[C@@H]2[C@H]3C(=O)OCC=C[C@H]3OC23C=CCN(c2ccc4ccccc4c2)C(=O)[C@@H]13 (stereo not given in full) | 0.865 | -1.47 | -0.149 | -0.451 | -1.19 | -1.2 | 0.632 | 0.621 (inactive) | -0.946 | -0.0994
COC(=O)[C@@]1(Cc2ccc(F)cc2)[C@H]2c3cc(C(=O)N(C)C)n(Cc4ccsc4Br)c3C[C@H]2CN1C(=O)c1ccccc1 | 2.25 | -0.3 | 0.915 | 1.01 | 1.83 | 1.88 | 0.529 | 1.94 (inactive) | 2.68 | 3.87
CC(C)C[C@H]1NC(=O)CNC(=O)[C@@]23C(=O)N[C@@H](Cc4ccccc4)C2[C@H](C)[C@@]2(C)O[C@H]2C3/C=C/C/C=C\CNC1=O (stereo not given in full) | -0.564 | 0.11 | -0.159 | 0.582 | -0.222 | 0.205 | 0.598 | 1.81 (inactive) | 0.136 | -0.0121

Reference: PubChem BioAssay
